FMDV antiviral – foot and mouth disease virus antiviral activity; Potency, µM (highest dose often 57.9 µM), without a hit: top-dose activity change, negative = inhibition, usual class: inhibitors; FMDV antiviral cell-based qHTS; 410,000 tested, 1.2% active; calls by dose curve; tested in HEK293T cells; note: read-out not given here; potency is the fitted concentration of half-maximal effect; nearly all actives have a fitted effect of over 45% in size
Vaccinia Venus – inhibitors of vaccinia virus (Venus reporter) | Vaccinia virus Venus reporter expression, fluorescence | Potency, µM (titrated, usually from 36.5 µM), for the others: at the top dose activity change, negative = inhibition, usual class: inhibitors | 330,000 tested, 0.46% active | AID 720580; calls by dose curve; tested in A549 cells; note: potency is the fitted concentration of half-maximal effect; nearly all actives have a fitted effect of over 30% in size
VACV mCherry inh – vaccinia inhibition (mCherry reporter); 310,000 tested, 0.63% active; Potency, µM (series often up to 36.5 µM), for inactives: top-dose activity change, negative = inhibition, usual class: inhibitors; Vaccinia virus mCherry reporter infection, fluorescence; calls by dose curve; tested in A549 cells; note: potency is the fitted concentration of half-maximal effect; nearly all actives have a fitted effect of over 35% in size
Lassa entry inh – inhibitors of Lassa virus binding or cell entry; Lassa virus pseudotype entry inhibition, cell reporter; Potency, µM (top dose mostly 37.9 µM), for inactives: at the top dose activity change, negative = inhibition, actives largely listed as inhibitors; 300,000 tested, 1.2% active; AID 540256; calls by dose curve; tested in HEK293 cells; note: potency is the fitted concentration of half-maximal effect; nearly all actives have a fitted effect of over 50% in size
HCMV antiviral – inhibitors of human cytomegalovirus; HFF cells, HCMV-luciferase reporter, 72 h; hits give low values; activity change, negative = inhibition, % at 57.5 µM; 410,000 tested, 4.5% active; in the data active = activity change below about -60%; inconclusive = no clear call, values can overlap the other calls; inactive = above about -39%
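Two compound doses tested in HFFs infected with HCMV-luciferase, MOI 1 PFU/cell, 72 h at 37C. Lysate luminescence read with OneGlo; data normalized against buffer-only and 10uM Salinomycin inhibitor controls.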
MARV entry inh – inhibitors of Marburg virus binding or cell entry; Marburg virus pseudotyped entry inhibition, cell reporter; 300,000 tested, 1.8% active; AID 540276; Potency, µM (highest dose often 37.8 µM), for the others: at the highest dose activity change, negative = inhibition, hits mostly inhibitors; calls by dose curve; tested in HEK293 cells; note: potency is the fitted concentration of half-maximal effect
Numbers without * were called inactive; i = inactive; ? = inconclusive; . = no result given; ! = not confirmed by another sample; [ ] = another dose, or the depositor's remark. Hits are enriched below; roughly 6.5% of the tested compounds scored in any of these assays. % is set by controls: 0 for no effect and ±100 for the full control effect.

SMILES	FMDV antiviral	Vaccinia Venus	VACV mCherry inh	Lassa entry inh	HCMV antiviral	MARV entry inh
COc1ccc(C)cc1Nc1n[n+](-c2ccccc2)c(-c2c(Cl)cccc2Cl)s1	0.0%	10µM*	?	.	-99.6*	.
COc1ccc(C(C(=O)NC2CCCC2)N(C(=O)c2ccoc2C)c2ccc(C)cc2)cc1 (stereo not given)	-7.2%	-15.4%	-8.7%	?	?	-25.5%
CC(C)N1C/C(=C/c2cccnc2)C(=O)/C(=C/c2cccnc2)C1	8.91µM*	-9.4%	i	12.6µM*	-36.5	4.47µM*
COc1ccc(N2CC(C(=O)N3CCCC(C)C3)CC2=O)cc1 (stereo not given)	4.1%	4.3%	-6.9%	-6.5%[46.1 µM]	-23.4	?
CN(C)CCCNC(=O)/C(=C\c1ccc(-c2cccc([N+](=O)[O-])c2)o1)NC(=O)c1ccccc1	-22.4%	-2.7%	?	-26.4%	-66.1*	?
Cc1c(-c2nc(-c3ccc(C(C)(C)C)cc3)no2)n(C)oc1=O	63.1µM*	-19.7%	-3.0%	?	97.1	?
Cc1sc2ncnc(NCC3CCCO3)c2c1C (stereo not given)	28.2µM*	-21.9%	i[1.46 µM]	-19.6%	-28.6	-29.9%
O=C(NCCCN1CCN(c2ccccc2F)CC1)c1ccc2nc(CCc3ccccc3)oc2c1	?	-15.5%[7.34 µM]	-12.0%[7.34 µM]	-24.4%[46.1 µM]	-100.7*	.
N#Cc1ccccc1OCC(=O)NC(=O)NCc1ccco1	62.0%	.	.	.	0.0	.
CCC(C)(C)c1ccc(Oc2cccc(C(=O)O)c2)cc1	38.5%	3.9%	-4.7%	17.4%[46.1 µM]	88.1	3.9%[46.1 µM]
Cc1ccc2c(c1)c1ccc3c(c1n2C)C(=O)C=CC3=O	31.6µM*	.	.	.	?	.
COc1c(C)cc(Br)cc1C(=O)Nc1ccccc1N1CCN(C(=O)c2ccccc2)CC1	0.0%	-5.6%	-9.3%	?	-11.0	-16.9%[46.1 µM]
COc1cc(/C=C2\SC(=S)N(CCC(=O)Nc3cccc(O)c3)C2=O)cc(OC)c1OC	20µM*	-11.1%	-6.6%	?	-39.1	?
O=C(Nc1nnc(-c2ccccc2)o1)c1ccc(Cl)cc1	8.0%	-5.6%	-6.0%	?	20.7	12.6µM*
CN1CCN(c2nc3cc(C(F)(F)F)ccc3n3cccc23)CC1	-17.1%	-21.4%	?	?	?	8.91µM*
COc1ccc(-c2cn[nH]c2-c2ccc(O)cc2O)cc1	?	.	.	.	-88.3*	.
O=[N+]([O-])c1ccc(-c2nc(Nc3cccc(O)c3)c3ccccc3n2)cc1	?	.	.	.	-9.6	.
COc1ccc(-n2c(=O)c(-c3cn(C)c4ccccc34)nc3cnc(N4CCOCC4)nc32)cc1	-5.1%	.	.	.	.	.
CC(=O)c1ccc(N2CCN(c3ncnc4c3nc3n4CCCC3)CC2)cc1	17.8µM*	?	-26.5%	-13.8%[46.1 µM]	-86.0*	.
Cc1ccc(S(=O)(=O)N2CCC(c3ccncc3)CC2)c(C)c1	0.0%	?	?	?	?	.
C=C(C)COc1ccc(-c2nc(N)ncc2-c2ccc(OC)cc2)c(O)c1	.	.	.	.	0.2	-3.2%
CCn1cc(C(=O)NCc2ccc(Cl)cc2)c(=O)c2cc(S(=O)(=O)N(C)C)ccc21	0.6%	-20.1%	?	?	-71.0*	?
O=C(CCN1C(=O)/C(=C/c2ccccc2Cl)SC1=S)Nc1ccccn1	-26.3%	.	.	.	4.3	.
O=C(NCc1ccncn1)[C@H]1[C@H](CO)[C@H]2Cn3c(cccc3=O)[C@@H]1N2CC1CC1	.	.	.	.	1.1	.
NC(=S)NN=C1c2ccccc2-c2ccccc21	?	.	.	.	-86.7*	.
SMILES	FMDV antiviral	Vaccinia Venus	VACV mCherry inh	Lassa entry inh	HCMV antiviral	MARV entry inh
N#C/C(=N\Nc1ccc(Cl)cc1)C(N)=S	-19.8%	-8.9%	?	?	-92.4*	?
O=C(N/N=C/c1ccc(F)cc1)c1sccc1OCc1ccc(F)cc1	9.3%	?	?	?	?	2.24µM*
CS(=O)(=O)N1CCN(c2ccnc3cc(Cl)ccc23)CC1	-14.5%	-14.5%	i	-12.6%[46.1 µM]	-2.7	4.6%
CC1OC(O[C@H]2C[C@@H](O)[C@]3(CO)[C@H]4[C@H](O)C[C@]5(C)[C@@H](C6=CC(=O)OC6)CC[C@]5(O)[C@@H]4CC[C@]3(O)C2)C(O)C(O)C1O (stereo not given in full)	.	0.0035µM*	?	.	.	.
Cn1c(=O)c2c(nc(C(O)c3ccccc3)n2C)n(C)c1=O (stereo not given)	-7.7%	-13.2%	-0.4%	-5.4%	-39.3	?
Cc1nc(N2CCCCCC2)c2ccccc2n1	-30.0%	.	.	.	?	.
CS(=O)(=O)c1ccc(N)c(SSc2cc(S(C)(=O)=O)ccc2N)c1	4.3%	-6.5%	i	.	-82.4*	.
CCC1=Nc2cc(C(=O)NCCCOC)ccc2Sc2ccccc21	-2.4%	?	-29.8%	?	-75.9*	?
COC1=CC2C(=O)C(C1=O)C1c3ccccc3CC21 (stereo not given)	.	.	.	.	.	-3.0%[14.2 µM]
O=C(COC(=O)CC(c1ccccc1)c1ccccc1)NCc1ccccc1	?	.	.	11.6µM*	40.4	0.8%
CCCCc1ccc(NC(=O)c2cnccn2)cc1	9.8%	-9.1%	?	11.2µM*	-33.0	7.94µM*
COc1ccc(CCNC(=O)c2cc3c(=O)n4ccccc4nc3n(CCN3CCOCC3)c2=N)cc1	-25.5%	-8.8%	-2.8%	?	-20.7	2.82µM*
COc1cc(NC(=O)Cn2c(=O)ccc3cc(S(=O)(=O)N4CCCC4)ccc32)cc(OC)c1	?	-4.8%	-8.9%	?	-29.5	.
CN1c2ccccc2C(C)(C)C12CC(c1ccc(S(=O)(=O)N3CCCCC3)cc1)=NO2 (stereo not given)	3.7%	10.9%	-3.2%	0.184µM*	-70.3*	0.164µM*
O=C(NCCCN1CCOCC1)C(=O)N/N=C/c1c(Cl)cccc1Cl	19.5%	8.0%	-4.4%	1.6%	-38.7	-13.4%[46.1 µM]
COc1ccc2c(c1)OC(C)CN(CCNC(=O)c1ccc(-n3cccn3)cc1)C2 (stereo not given)	0.4%	-11.0%	-25.9%	.	.	.
Cc1ccc(-c2ccc(CCC(=O)O)n2-c2cccc(O)c2)cc1	47.4%	1.8%	-8.1%	10.7%[46.1 µM]	36.0	13.0%[46.1 µM]
CCNC(=O)c1ccc2nc(-c3ccccc3)c(-c3ccccc3)nc2c1	.	-11.0%	17.8%	.	.	.
Cc1c(C)n2c(SCC(=O)N3CCCCC3)nnc2[nH]c1=O	-21.0%	-0.2%	i	9.7%	0.0	1.4%[46.1 µM]

Screening results as filed in PubChem BioAssay.
